Paper PMC13494018
Values without a mark were called inactive. No rule for the calls is given here.

B1: d2r2_design_ppi_470_dldesign_0_cycle1_af2pred (protein)
chain: AAARARAYVALWQAANRAFAAAFATGSDAALAAARAAAAAAGAVLPGGRDAFLATVDSQAAALRAARAAAAAAAAA
B2: d2r2_design_ppi_370_dldesign_0_cycle1_af2pred (protein)
chain: RVISPAEIVELHTAANAALREALEGDPEAGLARLRAVADRAAALSPALGAALRAEAEGARAALAAAAAAAAA
B3: d2r6_design_ppi_69_dldesign_0_cycle1_af2pred (protein)
chain: GLEAAQAEASRLWRQLTPEGRAAAARAVNARVAGDTAAAAAILAAAKAADPAQGALAEAAAEALLRAIDLANAQAAAEAAARAAAA
B4: d2r7_design_ppi_460_dldesign_0_cycle1_af2pred (protein)
chain: AAALAAARAAAAAAAAEAVARAAAEGPGLGLLMANEAARLLREAAAGDAAEVRAAAARLLAFAEQAIAAARANRAQAAAAR
B5: d2r6_design_ppi_176_dldesign_0_cycle1_af2pred (protein)
chain: ALREEVEKKMGEVLDLLKELQEKKKKGELTPEQIELMQQSMRELAKAAGYLASGDKVEEAKKEAEKALELAKKALEE
B6: d2r6_design_ppi_95_dldesign_0_cycle1_af2pred (protein)
chain: AEAQAQAKAIVQQGYQDARALIDKYGLPVAAKVKVFNLVSAGAIIAEQGGTVEEVAAAVEAALAAAKAAAA
B7: d2r6_design_ppi_333_dldesign_0_cycle0_af2pred (protein)
chain: MEEEGKKKAEEALKKAEESLKLAKSGKKLKEAEKKFAEALSLMEEAKPYLNKNPEVNKKLSKKLGEAAKALIAAKA
B8: d2r3_design_ppi_395_dldesign_0_cycle1_af2pred (protein)
chain: SREALRQAGQLAVQAQTLANRGLALLLADPAAAPEAQALLDQAAALGEQAPVAAPVAETGRAQFAALAARL
B9: d2r6_design_ppi_493_dldesign_0_cycle1_af2pred (protein)
chain: SATEAQVAAVKAKIDAATQAALNAHAARLTAAGIQAVIQTAYDASKAAGAEVKAGGDPEKAAAAAIKAVNDTAEAAAA
B10: d2r6_design_ppi_165_dldesign_0_cycle0_af2pred (protein)
chain: MEVVEKVAELARKAAEAVERNLGEGFALAIQAADLAAEHEEVAEEAAEAAEEVLRKRAEEHPEHRERLLRLAEDFRSAVAHLLAQKA
B11: d2r4_design_ppi_198_dldesign_0_cycle1_af2pred (protein)
chain: AASAAMRAFTAAYGAANAAVARLYAADPAAGAAAARALQAALDEALALGAATGVAGIEEGAAALAAAAAALAAEAAALAAA
B12: d2r6_design_ppi_32_dldesign_0_cycle1_af2pred (protein)
chain: MKEELKKALKNAEDAAATAKQVAASDPEAKAKVEELEKEARKLAKEGLEGTEEKAEEALKRVGELTREILRIASQQFAKQQA
B13: d2r6_design_ppi_69_dldesign_0_cycle0_af2pred (protein)
chain: ALEELRRRASELWRALSPEARQAAARAVNARVAGDEAAAEAILAEQEARDPEQGALARAAADAALAAIDLANAQAAAAARAAAAAA
B14: d2r7_design_ppi_31_dldesign_0_cycle1_af2pred (protein)
chain: AEAEALEAGAQVLSIVTATRAQTVAAFAQDPALGRQMYRQLQAAVRLAETTAKAYPAVAAELLAAAAAARAEAQAAL
B15: d2r2_design_ppi_429_dldesign_0_cycle1_af2pred (protein)
chain: AAAEALRRALGAVLVAAHEAANRAAAERGLAAAEEVLAAGRAAGHALAARHPGAALARRAVDSQVAASAHVARHIAARAAALR
B16: d2r6_design_ppi_231_dldesign_0_cycle1_af2pred (protein)
chain: AAAAEAAAAADERIATGAAAVAAMARVGARRGVEAARRLGERMLEAVTRAMAAEDPAAGARAREVGTAVFEAEIAAAAAAAAA
B17: d2r7_design_ppi_218_dldesign_0_cycle0_af2pred (protein)
chain: SAAEAEAKRYINHAETTLATAKQLAERSTPEQAARYYRAAGEIAWKDYEKAGEALSPEEGEKMRKKGKEVKEELEKKAKELEEK
B18: d2r6_design_ppi_356_dldesign_0_cycle0_af2pred (protein)
chain: SEEELEKTRASLEQLKGLAEWQAAQHPEQAPLYAEAARLAEEGMKATVEEARQLGAQASALLGRAVGAAAA
B19: d2r7_design_ppi_474_dldesign_0_cycle1_af2pred (protein)
chain: MASLEAGYQQFLDSIAALPLDRADAQLAAQAARHRELAARYAAAAEAAADPAVAARLRARARDHEAAAAAVEAIRAEVTARAAARA

Biological target: CD276, Q5ZPR3
Sequence (Q5ZPR3 whole entry): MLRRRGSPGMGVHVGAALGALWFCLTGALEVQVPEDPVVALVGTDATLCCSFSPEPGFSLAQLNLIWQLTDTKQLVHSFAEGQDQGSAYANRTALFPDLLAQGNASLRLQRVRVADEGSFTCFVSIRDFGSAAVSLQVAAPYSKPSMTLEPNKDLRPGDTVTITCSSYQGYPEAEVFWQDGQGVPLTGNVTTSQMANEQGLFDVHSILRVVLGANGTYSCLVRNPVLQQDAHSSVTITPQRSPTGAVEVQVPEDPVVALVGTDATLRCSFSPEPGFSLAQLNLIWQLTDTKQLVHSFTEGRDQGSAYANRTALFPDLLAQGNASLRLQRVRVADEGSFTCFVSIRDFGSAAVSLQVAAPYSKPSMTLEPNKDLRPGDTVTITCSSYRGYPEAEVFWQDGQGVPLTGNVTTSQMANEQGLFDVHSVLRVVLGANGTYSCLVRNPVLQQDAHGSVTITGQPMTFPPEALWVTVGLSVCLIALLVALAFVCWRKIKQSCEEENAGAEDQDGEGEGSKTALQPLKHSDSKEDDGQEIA

| Binder | binding in a display sort |
| --- | --- |
| B1 | not found |
| B2 | not found |
| B3 | not found |
| B4 | not found |
| B5 | not found |
| B6 | not found |
| B7 | not found |
| B8 | not found |
| B9 | not found |
| B10 | not found |
| B11 | not found |
| B12 | not found |
| B13 | not found |
| B14 | not found |
| B15 | not found |
| B16 | not found |
| B17 | not found |
| B18 | not found |
| B19 | not found |
